MCF10A rerep: DNA re-replication induction in MCF 10a cells; MCF 10A DNA re-replication, Hoechst nuclear intensity, 48 h; Potency, µM (doses to about 46.1 µM), hits mostly activators; AID 624296; 350,000 tested, 2.9% active; also: nearly all actives have a fitted effect of over 50% in size
SW480 rerep: DNA re-replication induction in SW480 cells | 340,000 tested, 1.8% active | Potency, µM (top dose mostly 46.1 µM), usual class: activators | SW480 DNA re-replication, Hoechst DNA content imaging, 48 h; also: nearly all actives have a fitted effect of over 55% in size
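Hoechst fluorescence of nuclei (405 nm excitation, 500-530 nm emission) measured by plate-scanning imager after 48 hr compound exposure at 37 C; re-replication scored as increased number of nuclei with elevated intensity.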
KB-V1 cytotox: KB-V1 MDR subline cytotoxicity; Potency, µM (series often up to 46.1 µM), hits mostly cytotoxic; 400,000 tested, 3.4% active; KB-V1 MDR cells viability, CellTiter-Glo, 72 h; also: nearly all actives have a fitted effect of over 60% in size
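KB-V1 cells (P-gp-expressing MDR subline of KB-3-1) in phenol-red-free DMEM with 10% FBS were exposed to library compounds over a concentration series for 72 h at 37 degrees C. Viability read by CellTiter-Glo luminescence; concentration-effect curves fitted after normalization.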
HT1080-NT tox: kills 2HG-producing HT-1080-NT fibrosarcoma cells | Potency, µM (titrated, usually from 46.1 µM), hits mostly cytotoxic | 360,000 tested, 1.6% active | HT-1080-NT fibrosarcoma viability, CellTiter-Glo ATP luminescence, 48 h | AID 686970;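 also: NT is the 2HG producing partner of a matched IDH1 knockdown line; nearly all actives have a fitted effect of over 55% in size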
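HT-1080-NT; 750 cells/well; 5% FBS RPMI; 48 h compound, 37 degrees C; CellTiter-Glo luminescence; curve fitting and curve-class assignment.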
KB-3-1 cytotox: KB-3-1 parental cell cytotoxicity | KB-3-1 viability, CellTiter-Glo ATP luminescence, 72 h | Potency, µM (titrated, usually from 46.1 µM), usual class: cytotoxic | 400,000 tested, 1.4% active | AID 1347075; also: nearly all actives have a fitted effect of over 60% in size
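Parental KB-3-1 viability, qHTS format: 72 h compound exposure, 37 °C; CellTiter-Glo; media-only wells and DMSO plates as controls; concentration-effect fits on corrected data.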
HT1080 IDH1KD tx: kills HT-1080 cells with IDH1 knockdown. 360,000 tested, 2% active. Potency, µM (top dose mostly 46.1 µM), most hits filed as cytotoxic. HT-1080 IDH1 knockdown viability, ATP luminescence, 48 h
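Viability of IDH1-knockdown HT-1080 fibrosarcoma cells was assessed by CellTiter-Glo after 48 h at 37 °C with titrated compound; concentration-effect curves were classified by fit quality and response size.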
Of the large screens only hits and unclear results are named; the others gave an inactive call; ! = not active in a repeat. Compounds with a hit are over-represented: about 8% of the library has one in this group of screens. Calls follow the shape of the dose curve; as a rule, active = well fitted curve in the direction sought with a large enough effect; inconclusive = small, poorly fitted or top-dose-only effect, or another doubt; inactive = no such curve, though single readings can be large; an effect the other way counts as inactive or inconclusive.

N#CC1=C(N)S[C@H](C(=O)C23CC4CC(CC(C4)C2)C3)[C@H]1c1ccncc1	MCF10A rerep inconclusive, SW480 rerep inconclusive, HT1080-NT tox 23µM, HT1080 IDH1KD tx inconclusive
COC(=O)C1(Cc2cc(-c3ccc(OC)cc3OC)no2)CCN(C(=O)OC(C)(C)C)CC1	KB-V1 cytotox inconclusive
CC1(C)Cc2c(c(N3CCCCC3)[nH]c(=S)c2C#N)CS1	MCF10A rerep inconclusive, KB-V1 cytotox 12µM
CCCS(=O)(=O)NC(=O)C1(C)CCN(C(=O)Cc2ccc(OC)c(OC)c2)C1 (stereo not drawn)	none (no result: MCF10A rerep, SW480 rerep)
CC(C)(C)NCc1cccn1-c1sc2c(c1C#N)CCCC2	KB-V1 cytotox 16.4µM
Oc1cccc(-c2nc3c4c(ncn3n2)-c2ccccc2CC42CCCC2)c1	MCF10A rerep 2.1µM, KB-V1 cytotox 7.3µM, HT1080-NT tox inconclusive, HT1080 IDH1KD tx 11µM
Cc1csc(/C(=N\O)c2csc(C)n2)n1	HT1080-NT tox inconclusive, HT1080 IDH1KD tx 16µM
CS/C(=N\S(=O)(=O)c1cccs1)NC(=O)CSc1nc2ccccc2s1	MCF10A rerep 12µM!
CCOC(=O)c1c(C=O)c(C)n(Cc2ccccc2Cl)c1C	MCF10A rerep inconclusive, SW480 rerep inconclusive, KB-V1 cytotox 23.1µM
CCN(CC(=O)Nc1ccccc1OC)C(=O)C1CCCC1	KB-V1 cytotox 13µM
O=C(CNC(=O)/C(=C/c1ccccc1)NC(=O)c1ccc(Br)cc1)OCc1ccccc1	MCF10A rerep inconclusive
COC(=O)c1c(NC(=O)CSc2nnnn2-c2ccccc2)sc2c1CCC(C(C)(C)C)C2 (stereo not drawn)	MCF10A rerep inconclusive, KB-V1 cytotox 14.6µM
Cn1nc(C(F)(F)F)c(C(=O)Nc2ccc(F)cc2F)c1Sc1cccc(C(F)(F)F)c1	KB-V1 cytotox 13µM, KB-3-1 cytotox inconclusive
COc1ccc(/C=C2\Sc3ccc(C(=O)N4CCOCC4)cc3N(C)C2=O)cc1	MCF10A rerep inconclusive
Cc1cc(Cl)ccc1OCC(=O)NCCCCc1ccccc1	MCF10A rerep inconclusive
Cn1ccnc1SCC(=O)c1cccc(C(F)(F)F)c1	none
CCc1nnc(NC(=O)CSc2nnc(Cc3ccccc3)n2Cc2ccccc2)s1	none
O=C(Nc1ccccc1)c1ccccc1NC(=O)C1CCCCC1	MCF10A rerep inconclusive
Cc1cc(C)nc(SC2CC(=O)N(c3ccc(Cl)cc3)C2=O)n1 (stereo not drawn)	MCF10A rerep inconclusive
O=C(COc1ccc(S(=O)(=O)NC2CCCCC2)cc1Cl)N1CCN(c2ccccc2)CC1	KB-V1 cytotox 5.8µM, HT1080 IDH1KD tx inconclusive
N#Cc1nc(Cc2ccccc2)oc1NCc1ccccc1	KB-V1 cytotox inconclusive
Cc1cc(-c2cc(-c3ccc(Cl)cc3)nc(N)c2C#N)co1	MCF10A rerep 2.6µM, SW480 rerep 7.3µM, HT1080-NT tox inconclusive, HT1080 IDH1KD tx inconclusive
CCCN(Cc1cc2cc(C)ccc2[nH]c1=O)S(C)(=O)=O	none
COc1ccc(/C=C2\SC(=S)N(NS(=O)(=O)c3ccccc3)C2=O)c(OC)c1	none
CCN(CC)c1ccc(NC(=O)Cn2c(C)c3cnn(-c4ccccc4)c(=O)c3c2C)c(C)c1	none (no result: MCF10A rerep, SW480 rerep, HT1080-NT tox, HT1080 IDH1KD tx)
N#CC1=C(N)Oc2cc3c(cc2C1c1ccc(Cl)cc1)OCO3 (stereo not drawn)	HT1080 IDH1KD tx inconclusive
CCOC(=O)NC(NC(=S)Nc1ccc(OC)cc1)C(Cl)(Cl)Cl (stereo not drawn)	none
